SUMO1 PPI mod: SUMO1-SIM interaction modulation; SUMO1 binding to a labelled peptide, TR-FRET, 1 h; inhibition, % at 20 µM; 360,000 tested, 0.33% active; in the data active = inhibition above about 37%
Target sequence (P63165 whole entry, looked up): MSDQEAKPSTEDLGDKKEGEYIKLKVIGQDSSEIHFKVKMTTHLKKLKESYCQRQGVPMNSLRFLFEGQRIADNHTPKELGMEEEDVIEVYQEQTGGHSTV
Rin1 Abl inh: inhibitors of human Rin1-Abl protein interaction; TR-FRET Rin1/Abl binding, biochemical; inhibition, % at 7.35 µM; 360,000 tested, 0.4% active; AID 588664; in the data active = inhibition above about 5%, passing the limit was not always enough
ATG4B inh: ATG4B (human) cysteine protease inhibition | Q9Y4P1 | ATG4B cleavage of LC3-PLA2, NBD-HPC fluorescence, 1 h | inhibition, % at 8.33 µM | 340,000 tested, 0.51% active | AID 504462; in the data active = inhibition above about 40%
Target sequence (Q9Y4P1 whole entry, looked up): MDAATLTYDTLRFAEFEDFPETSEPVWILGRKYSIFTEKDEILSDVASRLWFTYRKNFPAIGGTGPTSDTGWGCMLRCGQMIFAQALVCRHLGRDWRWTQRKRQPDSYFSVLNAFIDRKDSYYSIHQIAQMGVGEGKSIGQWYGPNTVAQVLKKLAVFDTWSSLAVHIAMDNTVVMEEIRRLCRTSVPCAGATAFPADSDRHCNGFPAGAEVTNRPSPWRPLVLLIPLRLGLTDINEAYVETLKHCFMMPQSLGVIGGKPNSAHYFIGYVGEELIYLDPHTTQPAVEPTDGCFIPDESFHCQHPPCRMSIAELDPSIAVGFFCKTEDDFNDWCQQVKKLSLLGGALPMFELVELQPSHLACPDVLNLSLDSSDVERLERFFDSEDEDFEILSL
Neddyl block: inhibitors of human cullin neddylation; AID 651699; TR-FRET cullin neddylation, biochemical; P61081+Q13564; 360,000 tested, 0.58% active; inhibition, % at 25 µM; in the data active = inhibition above about 36%
ATG4B confirm: confirmation of human ATG4B inhibitors; shares compounds with ATG4B inh; ATG4B protease fluorescent substrate cleavage assay; inhibition, % at 8.33 µM; 320 tested, 92% active; AID 504757; in the data active = inhibition above about 39%
PLA2 counter: inhibits human PLA2, flagging false ATG4B inhibitors | shares compounds with ATG4B inh | purified PLA2, NBD-C6-HPC fluorescence, 45 min | inhibition, % at 8.33 µM | 1,600 tested, 66% active | AID 588402; in the data active = inhibition above about 50%
Rin1 Abl conf: Rin1-Abl interaction inhibition confirmation; shares compounds with Rin1 Abl inh; TR-FRET Rin1-Abl binding, purified proteins; inhibition, % at 7.35 µM; 1,300 tested, 49% active
GFP quench-1: counter-screen for Rin1-Abl inhibitors: GFP fluorescence quenchers; shares compounds with Rin1 Abl inh; inhibitors/quenchers counterscreen; inhibition, % at 6.75 µM; 1,300 tested, 8.5% active; AID 602125;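 note: ABL1-eGFP fusion protein alone without its partner RIN1-SBP; 0% = protein with vehicle and 100% = wells lacking protein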
GFP quench DR: GFP fluorescence interference dose response | shares compounds with Rin1 Abl inh | GFP fluorescence interference/quenching counterscreen | IC50, µM | 230 tested, under 10 active; call rule not given here;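 note: ABL1-eGFP fusion protein alone without its RIN1 binding partner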
GFP quench-2: GFP quenching artifact for Rin1-Abl inhibitor hits; shares compounds with Rin1 Abl inh; GFP fluorescence quenching counterscreen, biochemical; IC50, µM; 25 tested, under 10 active; call rule not given here
Neddyl inh conf: confirmation of human cullin neddylation inhibitors; shares compounds with Neddyl block; TR-FRET cullin neddylation biochemical assay; calls only at 25 µM; 1,800 tested, 13% active; AID 652217; in the data active = inhibition above about 40%;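 note: neddylation substrate is the cullin 1 ring ligase complex with SKP2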
* marks the source's active call; other numbers are inactive results; i = inactive; / = no result shown. The list is not random: actives were taken first. Their share in the collection is about 1.7%. Cut-off read from the data, not from the text of the source, unless noted: active = inhibition above about 6.5%; inactive = the rest.

SMILES	SUMO1 PPI mod	Rin1 Abl inh	ATG4B inh	Neddyl block	PLA2 counter	Rin1 Abl conf	GFP quench-1	others
O=C(c1ccccc1)n1c2ccccc2c(=O)n1-c1ccccc1CCl	3	5	/	-14	/	/	/
C[C@H](CO)N1C[C@H](C)[C@@H](CN(C)Cc2ccc(Cl)c(Cl)c2)Oc2c(NC(=O)c3ccncc3)cccc2C1=O	6	13*	-5	-20	/	8.7*	1
O=C(O)c1cc(N2N=C(C(F)(F)F)/C(=C/C=C/c3ccco3)C2=O)ccc1Cl	105*	12*	96*	18	78*	4	26*
COC(=O)[C@]12CCCCC=C1N(Cc1ccc3c(c1)OCO3)C(=O)[C@H](CC(=O)NCCCN1CCCC1=O)C2	1	/	/	-2	/	/	/
COc1ccc(NS(=O)(=O)c2ccc3c(c2)[C@H]2C=CC[C@H]2[C@@H](c2ccc(C(=O)O)cc2)N3)cc1	53*	9.2*	78*	-10	48	9.5*	17*	ATG4B confirm=31
Cc1n[nH]c(=O)c2c(NC(=O)CSc3nc4ccccc4c(=O)n3-c3ccc(OC(F)F)cc3)oc(C)c12	-12	1	41*	-18	75*	/	/
COc1ccccc1CCC(=O)Nc1cc(S(=O)(=O)N2CCOCC2)ccc1N1CCCC1	1	0	2	10	/	/	/
CCOC(=O)CSc1nc2ccccc2c(=O)n1CC	2	2	1	3	/	/	/
O=C(NNC(=O)c1cccc(-n2cccc2)c1)c1ccccc1	6	2	3	3	/	/	/
COc1ccc(-c2cc(=Nc3ccc(C(=O)O)cc3)c3cc(C)ccc3o2)cc1	-1	5	41*	/	54*	/	/
CC(C)(C)OC(=O)N(CCc1ccccc1)Cc1cccc(OCc2cccc(NC(=O)c3ccccc3)c2)c1	3	-3	/	12	/	/	/
COc1ccc(CCNC(=O)CCC(=O)Nc2ccc3nc(N4CCN(C)CC4)cc(C)c3c2)cc1OC	5	-4	-8	11	/	/	/
Cc1cc(C)cc(-n2c3ccc(NC(=S)NC4CCCCC4)cc3c(=O)n2C)c1	5	0	/	/	/	/	/
CC1CCCCC12NC(=O)N(CC(=O)N1CCN(S(=O)(=O)c3ccc(Cl)s3)CC1)C2=O (centres undefined)	0	-2	/	-13	/	/	/
Cc1cc(C)c(NC(=O)CN(C)C(=O)CCN2C(=O)C3CCCCC3C2=O)c(C)c1 (centres undefined)	1	-2	/	4	/	/	/
COc1ccc(CCN2C(=O)CSCC2(C)C(=O)Nc2ccc3c(c2)OCCO3)cc1OC (centres undefined)	1	/	/	3	/	/	/
COc1ccc(-n2nc3c(N4CCC(C(=O)NCc5cccc(C)c5)CC4)nnc(C)c3c2C)cc1	19	-8	28	13	/	/	/
O=C1/C(=C/C=C/c2ccco2)SC(=S)N1NS(=O)(=O)c1ccccc1	112*	13*	78*	17	18	5	26*	ATG4B confirm=41*
N=C(N)c1ccc(N=Nc2c(O)ccc3c2[nH]c2ccccc23)cc1	129*	22*	86*	-16	18	24*	20*	ATG4B confirm=38*
Cc1ccc2[nH]c3c(N4CCc5ccccc5C4)ncnc3c2c1	7	-2	30	30	/	/	/
O=c1cc(OCc2ccccc2)cc[nH]1	5	96*	-2	-18	/	99*	1	GFP quench DR=>67;GFP quench-2=>68
CCOc1ccc(NCc2ccccc2OCc2cccc(F)c2)cc1	-4	1	46*	5	36	/	/	ATG4B confirm=60*
Cc1ccc(S(=O)(=O)N2CC3(O)CN(C(=O)OC(C)C)N(C(=O)OC(C)C)CC3(OC(=O)NCc3ccccc3F)C2)cc1 (centres undefined)	0	3	/	0	/	/	/
CN(C)C(CNC(=O)c1ccc(NC(=O)CC#N)cc1)c1ccccc1 (centres undefined)	-4	10*	47*	14	56*	6.7*	0
CN(Cc1ccccc1)C(=O)c1csc([C@@H]2O[C@H](CO)[C@H](O)[C@H](O)[C@H]2O)n1	9	0	/	4	/	/	/
SMILES	SUMO1 PPI mod	Rin1 Abl inh	ATG4B inh	Neddyl block	PLA2 counter	Rin1 Abl conf	GFP quench-1	others
CC(C)CNC1=CC(=O)CC(c2ccco2)C1 (centres undefined)	1	5.9*	2	7	/	0	4
CCc1ccc2oc(-c3ccc(OC)cc3)cc(=Nc3cccc(C(=O)O)c3)c2c1	-11	1	81*	43*	80*	/	/	Neddyl inh conf=i
O=C(Nc1ccc2c(c1)OCCO2)C1C(=O)Nc2ccccc2C(=O)N1C1CCCCC1 (centres undefined)	3	/	/	8	/	/	/
Cc1ccccc1CN1C(=O)CSCC1(C)C(=O)NC(C)C (centres undefined)	3	/	/	-8	/	/	/
COc1cccc(-c2nc3n(n2)CCc2ccccc2-3)c1	1	1	/	16	/	/	/
CCc1nc(N2CCN(Cc3ccc4c(c3)OCO4)CC2)c2oc3ccccc3c2n1	3	-1	49*	44*	70*	/	/	Neddyl inh conf=i
Cc1nc2ccccc2c(=O)n1Cc1ccco1	7	-2	-8	1	/	/	/
Cc1ccc(F)cc1CNC(=O)c1cc(COc2ccc3ncccc3c2)on1	-2	0	61*	-4	68*	/	/
Cc1ccsc1/C=C/C1=Cc2c(sc(NC(=O)CSc3n[nH]c(N)n3)c2C#N)C(C)(C)C1	32	-2	66*	4	52*	/	/
O=C(O)COc1ccc(-c2nc(-c3ccccc3)c(-c3ccccc3)[nH]2)cc1	21	4	48*	/	59*	/	/
O=C(Nc1nnc(Cc2ccc(Cl)cc2)s1)c1ccco1	3	7.4*	-1	-23	/	-1	-1
COc1cc(C=O)ccc1OCc1ccccc1Br	1	0	53*	-5	52*	/	/
CCc1nc2c(OCC=C(C)C)cccn2c1N(C)C(=O)c1ccc(OC)cc1	-2	-3	/	4	/	/	/
Cc1sc2nc(C(C)C)nc(SCC(=O)N3CCN(C(=O)c4ccco4)CC3)c2c1C	2	-1	47*	-51	57*	/	/
COC1=CC(=O)c2c(ccc3ncnc(N)c23)C1=O	72*	17*	62*	-39	-12	31*	3	ATG4B confirm=49*;GFP quench DR=>67

High-throughput results as filed in PubChem.
